Measured values as given in PubChem BioAssay (EPA / NIEHS).
Where “and” joins values, the source holds several entries; their conditions need not be identical. Identical values can stand only once. Some compounds were tested as several samples or in several runs, with calls that do not always agree. Calls of active or inactive are those of the source. The calls were made as follows: active = hit-call score of the fitted dose curve at least 0.9, where 1 is the maximum; inactive = score below 0.9.

How the values were obtained:
[1] = read-out: Vascular endothelial growth factor receptor 2 (Homo sapiens) (UniProt P35968); experiment: BSK_4H_VEGFRII: BioMAP Diversity Plus: 4H Assay for Vascular endothelial growth factor receptor 2 (VEGFR2) Biomarker Activity (AID 2283031); settings: primary human endothelial cells (HUVEC); actives raise or lower the signal;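 as to AC50: cell-surface VEGFR2 protein level quantified by ELISA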
Procedure, shortened: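 Primary human umbilical vein endothelial cells in the BioMAP 4H system were dosed with test chemical, and 24 h later VEGFRII was measured by ELISA. Activity was fitted bidirectionally against DMSO as negative control and baseline.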

[2] = read-out: Human Leukocyte Antigen - DR isotype (HLADR), HLA-DRA (gene 3122); experiment: BSK_BE3C_HLADR: BioMAP Diversity Plus: BE3C Assay for Human Leukocyte Antigen - DR isotype (HLADR) Biomarker Activity (AID 2283032); settings: primary human bronchial epithelial cells; actives raise or lower the signal
Procedure, shortened: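 Cell-surface HLA-DR ELISA readout at 24 h after dosing in the BE3C primary human lung bronchial epithelial system; gain or loss of signal against DMSO, with parallel sulforhodamine B staining of total protein for overt cytotoxicity.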

[3] = read-out: Vascular cell adhesion molecule 1 (VCAM1), VCAM1 (gene 7412); experiment: BSK_4H_VCAM1: BioMAP Diversity Plus: 4H Assay for Vascular cell adhesion molecule 1 (VCAM1) Biomarker Activity (AID 2283033); settings: primary human endothelial cells (HUVEC); actives raise or lower the signal;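 as to outcome: cell-surface VCAM-1 protein measured by ELISA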
Procedure, shortened: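 VCAM-1 ELISA read 24 h after chemical dosing of HUVEC in the BioMAP 4H system, with gain or loss of signal fitted relative to DMSO. Parallel SRB staining (560 nm) checked overt cytotoxicity.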

[4] = read-out: Interferon-gamma inducible Protein 10 (IP10), CXCL10 (gene 3627); experiment: BSK_BE3C_IP10: BioMAP Diversity Plus: BE3C Assay for Interferon-gamma inducible Protein 10 (IP10) Biomarker Activity (AID 2283034); settings: primary human bronchial epithelial cells; actives raise or lower the signal
Procedure, shortened: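 IP-10 quantified by ELISA in human primary bronchial epithelial cell cultures at 24 hours post-dosing. Gain or loss of signal fitted relative to DMSO; parallel SRB staining assessed overt cytotoxicity.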

[5] = read-out: Monokine induced gamma interferon (MIG), CXCL9 (gene 4283); experiment: BSK_BE3C_MIG: BioMAP Diversity Plus: BE3C Assay for Monokine induced gamma interferon (MIG) Biomarker Activity (AID 2283035); settings: primary human bronchial epithelial cells; actives raise or lower the signal
Procedure, shortened: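 Dose cells (human primary bronchial epithelial), incubate 24 h, quantify MIG by ELISA, then fit concentration–response in both directions relative to DMSO control.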

[6] = read-out: Plasminogen activator inhibitor-1 (PAI1), SERPINE1 (gene 5054); experiment: BSK_BE3C_PAI1: BioMAP Diversity Plus: BE3C Assay for Plasminogen activator inhibitor-1 (PAI1) Biomarker Activity (AID 2283037); settings: primary human bronchial epithelial cells; actives raise or lower the signal
Procedure, shortened: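 PAI-1 was measured by ELISA in human primary bronchial epithelial cultures 24 h after chemical dosing, with cytotoxicity checked by SRB total-protein staining in parallel cultures. Activity was fitted in both directions relative to DMSO.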

[7] = read-out: urokinase plasminogen activator (uPA), PLAU (gene 5328); experiment: BSK_BE3C_uPA: BioMAP Diversity Plus: BE3C Assay for urokinase plasminogen activator (uPA) Biomarker Activity (AID 2283038); settings: primary human bronchial epithelial cells; actives raise or lower the signal;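 as to outcome: uPA protein level quantified by ELISA in cell cultures; uPA read one day after compound addition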
Procedure, shortened: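 Human primary bronchial epithelial cells were exposed to chemical for 24 h, then uPA levels were measured by ELISA. Responses were fitted bidirectionally against DMSO as negative control and baseline. Parallel SRB staining of total protein gauged overt cytotoxicity.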

[8] = read-out: Urokinase-type plasminogen activator receptor (uPAR), PLAUR (gene 5329); experiment: BSK_BE3C_uPAR: BioMAP Diversity Plus: BE3C Assay for Urokinase-type plasminogen activator receptor (uPAR) Biomarker Activity (AID 2283039); settings: primary human bronchial epithelial cells; actives raise or lower the signal;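 as to outcome: cells exposed to compound for one day before measurement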
Procedure, shortened: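 uPAR levels were measured by ELISA after 24 h compound treatment of primary human bronchial epithelial cells, fitted in both directions relative to DMSO. Parallel SRB staining served as the cytotoxicity read-out.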

[9] = read-out: Interleukin-6 (IL6), IL6 (gene 3569); experiment: BSK_CASM3C_IL6: BioMAP Diversity Plus: CASM3C Assay for Interleukin-6 (IL6) Biomarker Activity for (AID 2283040); settings: primary human coronary artery smooth muscle cells; actives raise or lower the signal
[10] = read-out: Tissue plasminogen activator (tPA), PLAT (gene 5327); experiment: BSK_BE3C_tPA: BioMAP Diversity Plus: BE3C Assay for Tissue plasminogen activator (tPA) Biomarker Activity (AID 2283041); settings: primary human bronchial epithelial cells; actives raise or lower the signal;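 as to outcome: tPA level quantified by ELISA one day after compound addition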
Procedure, shortened: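 tPA measured by ELISA 24 h after dosing human primary bronchial epithelial cells (BE3C system). Changes in either direction were fitted against DMSO. Parallel cultures were stained with SRB to flag overt cytotoxicity.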

[11] = read-out: Interleukin-8 (IL8), CXCL8 (gene 3576); experiment: BSK_CASM3C_IL8: BioMAP Diversity Plus: CASM3C Assay for Interleukin-8 (IL8) Biomarker Activity (AID 2283042); settings: primary human coronary artery smooth muscle cells; actives raise or lower the signal;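 also: IL-8 protein level quantified by ELISA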
[12] = read-out: Human Leukocyte Antigen - DR isotype (HLADR), HLA-DRA (gene 3122); experiment: BSK_CASM3C_HLADR: BioMAP Diversity Plus: CASM3C Assay for Human Leukocyte Antigen - DR isotype (HLADR) Biomarker Activity (AID 2283043); settings: primary human coronary artery smooth muscle cells; actives raise or lower the signal;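 also: cell-surface HLA-DR protein level quantified by ELISA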
[13] = read-out: Macrophage colony-stimulating factor (MCSF), CSF1 (gene 1435); experiment: BSK_CASM3C_MCSF: BioMAP Diversity Plus: CASM3C Assay for Macrophage colony-stimulating factor (MCSF) Biomarker Activity (AID 2283044); settings: primary human coronary artery smooth muscle cells; actives raise or lower the signal;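 also: M-CSF protein amount quantified by ELISA after 24 h exposure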
[14] = read-out: Low-density lipoprotein receptor (LDLR), LDLR (gene 3949); experiment: BSK_CASM3C_LDLR: BioMAP Diversity Plus: CASM3C Assay for Low-density lipoprotein receptor (LDLR) Biomarker Activity (AID 2283045); settings: primary human coronary artery smooth muscle cells; actives raise or lower the signal;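 also: LDLR protein level on the cell surface quantified by ELISA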
[15] = read-out: Monocyte Chemoattractant Protein-1 (MCP1), CCL2 (gene 6347); experiment: BSK_CASM3C_MCP1: BioMAP Diversity Plus: CASM3C Assay for Monocyte Chemoattractant Protein-1 (MCP1) Biomarker Activity (AID 2283046); settings: primary human coronary artery smooth muscle cells; actives raise or lower the signal;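 also: MCP-1 level quantified by ELISA 24 h after dosing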
[16] = BSK_CASM3C_Proliferation: Cell Proliferation Assessment in the BioMAP Diversity Plus: CASM3C Assay (AID 2283047); settings: primary human coronary artery smooth muscle cells;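 also: sulforhodamine B total protein stain as relative cell number at 560 nm; sub-confluent cells exposed 48 h before staining; fitted both ways against DMSO so gain or loss of cell number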
[17] = read-out: Monokine induced gamma interferon (MIG), CXCL9 (gene 4283); experiment: BSK_CASM3C_MIG: BioMAP Diversity Plus: CASM3C Assay for Monokine induced gamma interferon (MIG) Biomarker Activity (AID 2283048); settings: primary human coronary artery smooth muscle cells; actives raise or lower the signal
[18] = read-out: serum amyloid A (SAA), SAA1 (gene 6288); experiment: BSK_CASM3C_SAA: BioMAP Diversity Plus: CASM3C Assay for serum amyloid A (SAA) Biomarker Activity (AID 2283049); settings: primary human coronary artery smooth muscle cells; actives raise or lower the signal;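 also: SAA protein level quantified by ELISA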
[19] = read-out: Transforming growth factor beta 1 (TGFb1), TGFB1 (gene 7040); experiment: BSK_BE3C_TGFb1: BioMAP Diversity Plus: BE3C Assay for Transforming growth factor beta 1 (TGFb1) Biomarker Activity (AID 2283036;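 as to outcome: TGF-b1 protein level measured by ELISA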); settings: primary human bronchial epithelial cells; actives raise or lower the signal
Procedure, shortened: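 ELISA readout of TGF-b1 from human lung bronchial epithelial primary cells, taken 24 h post-treatment. Gain or loss of signal fitted relative to DMSO baseline, with parallel SRB staining for overt cytotoxicity.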

## OCC(F)(F)C(F)(F)C(F)(F)C(F)(F)C(F)(F)C(F)(F)C(F)(F)C(F)(F)CO
[1]
  outcome: inactive
[2]
  AC50: 30 µM (active) and 31.7 µM (active)
[3]
  AC50: 30 µM (active) and 24.8 µM (active)
[4]
  AC50: 38 µM (active) and 30.8 µM (active)
[5]
  AC50: 43 µM (active) and 46.6 µM (active)
[6]
  AC50: 37.4 µM (active) and 30 µM (active)
[7]
  outcome: inactive
[8]
  AC50: 43.7 µM (active) and 40.9 µM (active)
[9]
  outcome: inactive
[10]
  outcome: inactive
[11]
  outcome: inactive
[12]
  outcome: inactive
[13]
  outcome: inactive
[14]
  outcome: inactive
[15]
  outcome: inactive
[16]
  AC50: 49.9 µM (active) and 45.4 µM (active)
[17]
  outcome: inactive
[18]
  outcome: inactive

## CCN(CC)c1ccc2c(c1)Oc1cc(N(CC)CC)ccc1C21OC(=O)c2ccccc21
[1]
  outcome: inactive
[2]
  outcome: inactive
[3]
  outcome: inactive
[4]
  AC50: 1.98 µM (active)
[5]
  outcome: inactive
[19]
  outcome: inactive
[6]
  outcome: inactive
[7]
  outcome: inactive
[8]
  outcome: inactive
[9]
  outcome: inactive
[10]
  outcome: inactive
[11]
  outcome: inactive
[12]
  outcome: inactive
[13]
  outcome: inactive
[14]
  outcome: inactive
[15]
  outcome: inactive
[16]
  outcome: inactive
[17]
  outcome: inactive
[18]
  outcome: inactive

## NC(=O)C(F)(F)C(F)(F)C(F)(F)C(F)(F)C(F)(F)C(F)(F)C(F)(F)F
[1]
  outcome: inactive
[2]
  outcome: inactive
[3]
  outcome: inactive
[4]
  outcome: inactive
[5]
  outcome: inactive
[6]
  outcome: inactive
[7]
  outcome: inactive
[8]
  outcome: inactive
[9]
  outcome: inactive
[10]
  outcome: inactive
[11]
  outcome: inactive
[12]
  outcome: inactive
[13]
  outcome: inactive
[14]
  outcome: inactive
[15]
  outcome: inactive
[16]
  outcome: inactive
[17]
  outcome: inactive
[18]
  outcome: inactive

## Cc1cc(O)c(C(C)(C)C)cc1C(C)(C)C
[1]
  outcome: inactive
[2]
  AC50: 5.31 µM (active)
[3]
  AC50: 4.86 µM (active)
[4]
  AC50: 6.09 µM (active)
[5]
  AC50: 11 µM (active)
[19]
  AC50: 5.2 µM (active)
[6]
  AC50: 5.28 µM (active)
[7]
  AC50: 5.51 µM (active)
[8]
  AC50: 5.33 µM (active)
[9]
  AC50: 5.61 µM (active)
[10]
  AC50: 5.21 µM (active)
[11]
  AC50: 8.77 µM (active)
[12]
  AC50: 3.5 µM (active)
[13]
  AC50: 4.59 µM (active)
[14]
  AC50: 5.37 µM (active)
[15]
  AC50: 5.83 µM (active)
[16]
  AC50: 3.85 µM (active)
[17]
  AC50: 12.5 µM (active)
[18]
  AC50: 4.22 µM (active)

## NC(O)(C(F)(F)F)C(F)(F)F
[1]
  outcome: inactive
[2]
  outcome: inactive
[3]
  outcome: inactive
[4]
  outcome: inactive
[5]
  outcome: inactive
[6]
  outcome: inactive
[7]
  outcome: inactive
[8]
  outcome: inactive
[9]
  outcome: inactive
[10]
  outcome: inactive
[11]
  outcome: inactive
[12]
  outcome: inactive
[13]
  AC50: 43.4 µM (active)
  outcome: inactive
[14]
  outcome: inactive
[15]
  outcome: inactive
[16]
  outcome: inactive
[17]
  outcome: inactive
[18]
  outcome: inactive

## OCCCC(F)(F)C(F)(F)C(F)(F)C(F)(F)C(F)(F)C(F)(F)C(F)(F)C(F)(F)F
[1]
  AC50: 53.5 µM (active) and 36.8 µM (active)
[2]
  AC50: 44.6 µM (active) and 49.9 µM (active)
[3]
  AC50: 31.2 µM (active) and 45.1 µM (active)
[4]
  AC50: 32.3 µM (active) and 37.7 µM (active)
[5]
  AC50: 56.5 µM (active) and 53.4 µM (active)
[6]
  AC50: 37.8 µM (active) and 30.3 µM (active)
[7]
  AC50: 55.2 µM (active)
[8]
  AC50: 49.4 µM (active) and 54.6 µM (active)
[9]
  outcome: inactive
[10]
  AC50: 49.7 µM (active) and 47.2 µM (active)
[11]
  AC50: 38.9 µM (active) and 35.8 µM (active)
[12]
  AC50: 50.3 µM (active) and 50.6 µM (active)
[13]
  AC50: 29.1 µM (active) and 35.6 µM (active)
[14]
  AC50: 43.9 µM (active) and 45.4 µM (active)
[15]
  AC50: 41.6 µM (active) and 42.8 µM (active)
[16]
  AC50: 21 µM (active) and 39.5 µM (active)
[17]
  AC50: 46.8 µM (active) and 44.5 µM (active)
[18]
  AC50: 45.1 µM (active) and 40.2 µM (active)
